How the values were obtained:
Assay in all cases: PBM binding z-score (relative to random genomic background probes); higher = stronger binding; sequences stand for … in GC…GCGATTGACAGCGTAGAATGAAGG
[1] = system: FXR:RXRa (NR concentration 270 nM, RXRa partner concentration 90 nM)
In short: (§1)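 Binding z-scores were set against random background probes. The data came from custom Agilent 4×180K protein-binding microarrays carrying double-stranded probes with 34-nt variable regions, incubated 1 h with ligand-free nuclear receptor dimers. Partner-specific antibodies detected binding, and scanned fluorescence was regression-normalized.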

[2] = system: LXRa:RXRa (NR concentration 270 nM, RXRa partner concentration 90 nM)
In short: as §1

[3] = system: LXRa homodimer (NR concentration 270 nM)
In short: as §1

[4] = system: LXRb:RXRa (NR concentration 270 nM, RXRa partner concentration 90 nM)
In short: as §1

[5] = system: LXRb homodimer (NR concentration 270 nM)
In short: as §1

[6] = system: PPARa:RXRa (NR concentration 270 nM, RXRa partner concentration 90 nM)
In short: as §1

[7] = system: PPARg:RXRa (NR concentration 180 nM, RXRa partner concentration 90 nM)
In short: as §1

[8] = system: PPARg:RXRa 270nM:90nM, anti-RXR (NR concentration 270 nM, RXRa partner concentration 90 nM)
In short: as §1

[9] = system: PPARg:RXRa 30nM:10nM, anti-RXR (NR concentration 30 nM, RXRa partner concentration 10 nM)
In short: as §1

[10] = system: PPARg:RXRa 90nM:30nM, anti-RXR (NR concentration 90 nM, RXRa partner concentration 30 nM)
In short: as §1

Row | Sequence | PBM binding z-score [1] | PBM binding z-score [2] | PBM binding z-score [3] | PBM binding z-score [4] | PBM binding z-score [5] | PBM binding z-score [6] | PBM binding z-score [7] | PBM binding z-score [8] | PBM binding z-score [9] | PBM binding z-score [10]
1 | GCTAGTTGGTCAGGAAAAGGTCACACACCGGTCG | 3.35 | 3.85 | 3.43 | 3.75 | 0.375 | 4.05 | 2.57 | 3.82 | 1.41 | 3.07
2 | ATCTCTAGCTAAAAGTTCAGTGAATCCCGAGGAT | 0.149 | 0.948 | 1.36 | 0.693 | 0.99 | 0.474 | 0.264 | 1.29 | 0.52 | 0.949
3 | TCTAGTTGGTCACGGCGGTCACACACGACGGGTA | 0.993 | 1.08 | 0.832 | 0.799 | 0.516 | 1.39 | 1.12 | 1.99 | 3.11 | 2.43
4 | TCTAGTTGGTCAAAGGTCACACTCTCGAAATGCG | 5.93 | 5.66 | 3.78 | 5.32 | 1.9 | 6.47 | 11.1 | 9.87 | 10.5 | 10.6
5 | CCGACTGGGGCAAAGGTTACCCTACTCAGTACGA | 1.55 | 1.36 | 0.204 | 1.69 | -1.04 | 4.95 | 10.4 | 8.13 | 8.18 | 9.15
6 | TCATATAGGTAAAAGCTGAAAGTCGGTGTGGTAA | 0.59 | 0.549 | -0.108 | 0.664 | -0.24 | 1.41 | 0.589 | 2.74 | 3.52 | 3.25
7 | CCTCGTAGGACAGAAGGTCAGAGCTGTCCGCTTT | 1.05 | 1.85 | 0.197 | 1.35 | -0.387 | 2.11 | -0.00358 | 1.14 | -0.551 | 0.426
8 | ATATGTAGGTTACATCCGGGTCATACAGGCTATG | 2.09 | 4.15 | 1.41 | 2.85 | 0.809 | 4.64 | 6.34 | 5.27 | 2.96 | 4.81
9 | TCTTGTAGATCAAGCAGGTCAAGAAAGCCTGAGT | 0.916 | 1.2 | 0.357 | 1.67 | -0.193 | 2.29 | 0.0976 | 1.6 | 2.11 | 2.16
10 | CCAGACAGGTGATAAGGTAACTCAGCCTCGATTA | 0.336 | 0.0665 | -0.0911 | 0.157 | -0.187 | 0.51 | 0.555 | 0.114 | 0.063 | 0.191
11 | CGAACTAGGTCAGAACACGACAGTGAAGGATGAT | 1.16 | 0.462 | -0.145 | 0.53 | -0.0845 | 3.26 | 5.4 | 4.53 | 1.68 | 3.56
12 | TCATATAGGTAAATGCTAGGTGAAAGTACGATCT | 1.24 | 0.992 | 0.296 | 0.731 | 0.0256 | 1.6 | 1.69 | 2.52 | 3.66 | 3.19
13 | TAGCCTAGGTCATTCAGCGGCCAGTATAGAAAGC | 5.03 | 3.68 | 1.04 | 2.68 | 0.455 | 3.72 | 2.09 | 2.21 | 0.564 | 1.12
14 | CCTCGGAGGACAACAGGAGTTCAGAGCTGCCAGA | 0.094 | 0.777 | 1.72 | -0.123 | -0.822 | 0.00336 | 0.0297 | -0.913 | -1.16 | -1.11
15 | GCTTGCGGGTCAAAGGTTATAGCATGAATAGAAT | 7 | 5.1 | 0.347 | 5.46 | -0.491 | 7.24 | 11.2 | 9.57 | 9.43 | 9.99
16 | TCGAGTAGGTTACCAATGGGGCATTCAGCTTTCT | 0.0683 | 1.23 | -0.798 | 0.966 | -0.683 | 1.26 | 0.191 | 1.15 | 1.14 | 1.11
17 | TCTTGTAGATCAATCAGGTTAAGAAAGCCTGAGT | 0.77 | 0.362 | 0.00408 | 0.532 | 0.279 | 0.703 | -0.495 | 1.31 | 2.82 | 2.3
18 | CAAACTATGTCACGAAAGGTCAAAGTCGAATGAC | 5.77 | 6.78 | 6.81 | 6.18 | 2.79 | 6.44 | 6.17 | 5.88 | 3.01 | 4.94
19 | AGACCAAGGTGATCGTGAGGTCGTTGATACTAAC | 1.27 | 0.891 | 0.368 | 0.98 | -0.813 | 1.58 | 0.415 | 0.494 | 0.11 | 0.313
20 | CGTCAAAGTTCAACTAAGGTAACGTAAAGCACGC | 7.09 | 6.32 | 4.44 | 4.24 | 1.99 | 5.14 | 5.22 | 5.44 | 2.32 | 4.08
21 | ACTTTTAGTTGACTTAGGGCAACCGATACGACGC | 0.918 | 0.796 | 0.546 | 0.578 | 1.38 | 0.361 | 0.9 | 0.521 | 0.607 | 0.54
22 | TCTTGTAGATCAGCAGGTTAAGCAAGCTGGCCAA | 0.0214 | 0.292 | -0.676 | 0.24 | -0.51 | 0.793 | -0.47 | 1.26 | 2.15 | 1.62
23 | CCAGACAGGTGAGAAGGTACCTCAGCCTCGATTA | -0.184 | -0.333 | -0.205 | -0.357 | -0.562 | 0.192 | 0.408 | 0.244 | -0.397 | -0.0819
24 | GGAATGAGGGCAAAGTTGATAGCATCTGTCGACG | 1.58 | 1.26 | -0.314 | 1.11 | -0.0126 | 4.51 | 7.74 | 7.45 | 6.47 | 8.36

From the supplement of paper PMC6555819
